From ChEMBL document CHEMBL1201862, “PubChem BioAssay data set” (2004) come the findings set out here.

The structures appear in SMILES notation. Among all 420,000 compounds or so, about 64,000 (15%) were called active. Roughly 27% stayed inconclusive and do not appear here. The rule behind the calls is not given here. The sample as a whole holds a higher share of actives than the screen did.

The target in this assay is Tyrosyl-DNA phosphodiesterase 1 (Homo sapiens) (UniProt Q9NUW8). The assay can be described thus: qHTS for Inhibitors of human tyrosyl-DNA phosphodiesterase 1 (TDP1): qHTS in cells in absence of CPT. The format is functional. For orientation: In qHTS, concentration-response curves come from the screen itself.
Tyrosyl-DNA phosphodiesterase 1 (Homo sapiens), sequence (Q9NUW8 whole entry): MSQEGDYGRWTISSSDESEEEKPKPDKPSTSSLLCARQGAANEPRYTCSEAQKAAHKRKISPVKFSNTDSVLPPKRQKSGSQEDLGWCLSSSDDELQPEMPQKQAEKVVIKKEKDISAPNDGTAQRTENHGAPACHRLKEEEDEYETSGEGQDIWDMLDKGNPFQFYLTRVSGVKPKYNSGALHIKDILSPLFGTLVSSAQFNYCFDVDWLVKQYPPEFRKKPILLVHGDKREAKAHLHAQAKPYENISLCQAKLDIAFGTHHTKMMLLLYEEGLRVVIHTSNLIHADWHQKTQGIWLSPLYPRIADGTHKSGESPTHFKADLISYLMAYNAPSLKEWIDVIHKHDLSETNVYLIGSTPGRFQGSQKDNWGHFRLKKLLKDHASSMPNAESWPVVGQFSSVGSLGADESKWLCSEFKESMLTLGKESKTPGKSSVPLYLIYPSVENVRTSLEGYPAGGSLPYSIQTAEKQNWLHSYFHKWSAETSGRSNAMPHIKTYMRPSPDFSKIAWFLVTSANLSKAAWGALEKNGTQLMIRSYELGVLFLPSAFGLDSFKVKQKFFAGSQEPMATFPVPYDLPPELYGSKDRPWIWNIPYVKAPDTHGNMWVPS
For `CCOc1ccc(N2C(=O)c3ccccc3N/C2=C\N2CCN(C(=O)c3ccco3)CC2)cc1`, the Potency is 10 µM (active).
As for `COc1ccccc1/C=C/C(=O)c1cccs1`, the figure is 5.96 µM (active); as for `O=C(/C=C/c1ccc(Cl)cc1)c1cccs1`, 7.5 µM (active); as for `ICCCCN1C=S(CI)c2ccccc21` (stereo not drawn), 8.91 µM (active).
The same measure for `CN(C)c1ccc(/C=C/c2cccc3c2N(CCCCI)C=S3/C=C/c2ccc(N(C)C)cc2)cc1` (stereo not drawn): 15.8 µM (active); for `CC(C)C(C)c1cccc2c1NC=S2C(C)C(C)C` (stereo not drawn): 5.62 µM (active).
The same measure for `COc1ccc(OC)c(/C=C/c2cccc3c2N(CCCCI)C=S3/C=C/c2cc(OC)ccc2OC)c1` (stereo not drawn): 7.08 µM (active); for `Cc1cccc2c1N(CCCCI)C=S2C` (stereo not drawn): 3.98 µM (active).
